Outcome and AC50 data for six molecules are collected here from PubChem BioAssay (EPA / NIEHS).

Activity calls are given as the source filed them. Rule for the calls: active = hit-call score of the fitted dose curve at least 0.9, where 1 is the maximum; inactive = score below 0.9.

What all share (settings): mRNA level, 48 h; actives raise or lower the signal
Read-out in test [1]: Bcl-2 (BAD) gene, BAD (gene 572)
Kind of test: LTEA_HepaRG_BAD: Life Technologies and Expression Analysis (LTEA) Assay for Bcl-2 (BAD) gene using HepaRG (AID 2283469). The method, boiled down:
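Differentiated human HepaRG cells in serum-free induction medium were exposed in duplicate for 48 h to eight concentrations (top 100 uM, half-log steps, 0.5% DMSO). BAD mRNA was quantified by qRT-PCR normalised to ACTB, GAPDH and POLR2A, with bidirectional fitting versus DMSO.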

Read-out in test [2]: Bcl-2 (BAX) gene, BAX (gene 581)
Description: LTEA_HepaRG_BAX: Life Technologies and Expression Analysis (LTEA) Assay for Bcl-2 (BAX) gene using HepaRG (AID 2283470). Put shortly:
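Differentiated HepaRG cells exposed 48 h in serum-free induction medium, eight half-log concentrations from 100 uM, in duplicate, 0.5% DMSO vehicle. BAX mRNA by TaqMan qRT-PCR, normalised to ACTB, GAPDH and POLR2A.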

Read-out in test [3]: Alpha-fetoprotein (AFP) gene, AFP (gene 174)
Description: LTEA_HepaRG_AFP: Life Technologies and Expression Analysis (LTEA) Assay for Alpha-fetoprotein (AFP) gene using HepaRG (AID 2283472). Put shortly:
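Differentiated human HepaRG cells exposed 48 h in serum-free induction medium, 8-point half-log series from 100 uM in 0.5% DMSO, duplicate. AFP mRNA by qRT-PCR, normalized to ACTB, GAPDH, POLR2A; bidirectional fit vs DMSO.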

Read-out in another test: BCL2L11 (gene 10018)
Kind of test: LTEA_HepaRG_BCL2L11: Life Technologies and Expression Analysis (LTEA) Assay for Bcl-2 (BCL2L11) gene using HepaRG (AID 2283473). The method, boiled down: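 BCL2L11 transcript levels are measured by Fluidigm qRT-PCR, normalized to three housekeeping genes. HepaRG cultures were plated 48 h, then treated 48 h with test chemical (top 100 uM, half-log, 0.5% DMSO vehicle); curves were fitted bidirectionally against DMSO.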

Read-out in test [4]: Apolipoprotein A-V (APOA5) gene, APOA5 (gene 116519)
Kind of test: LTEA_HepaRG_APOA5: Life Technologies and Expression Analysis (LTEA) Assay for Apolipoprotein A-V (APOA5) gene using HepaRG (AID 2283474). Put shortly:
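APOA5 transcript levels were quantified by qRT-PCR, normalized to three housekeeping genes, after 48 h chemical treatment of HepaRG cells (8 points, 100 uM maximum, half-log steps, 0.5% DMSO). Curves fitted in both directions against vehicle.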

Read-out in test [5]: Apoptosis regulator Bcl-2 (Homo sapiens) (UniProt P10415)
Description: LTEA_HepaRG_BCL2: Life Technologies and Expression Analysis (LTEA) Assay for Bcl-2 gene using HepaRG (AID 2283475). The method, boiled down: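 Differentiated human HepaRG cells in serum-free induction medium exposed 48 h, in duplicate, to 8-point half-log series from 100 uM in 0.5% DMSO. BCL2 mRNA by qRT-PCR (TaqMan/Fluidigm), normalized to ACTB, GAPDH, POLR2A; bidirectional fit against DMSO.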

Read-out in test [6]: Bcl-2 (BID) gene, BID (gene 637)
Description: LTEA_HepaRG_BID: Life Technologies and Expression Analysis (LTEA) Assay for Bcl-2 (BID) gene using HepaRG (AID 2283476). The method, boiled down: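 Gene expression by qRT-PCR in HepaRG cells after 48 h exposure, duplicate wells, eight half-log concentrations topping at 100 uM in 0.5% DMSO. Normalized to ACTB, GAPDH, POLR2A; bidirectional fitting relative to DMSO.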

Read-out in another test: Caspase-3 (Homo sapiens) (UniProt P42574)
Description: LTEA_HepaRG_CASP3: Life Technologies and Expression Analysis (LTEA) Assay for cysteine-aspartic acid protease (CASP3) using HepaRG (AID 2283477). The method, boiled down: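 Expression of CASP3 was quantified by TaqMan qRT-PCR against three housekeeping genes (ACTB, GAPDH, POLR2A), bidirectionally versus 0.5% DMSO. HepaRG cultures received compounds in duplicate, top 100 uM with half-log steps, for 48 h in serum-free induction medium.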

Read-out in test [7]: Cytochrome P450 (CYP24A1), CYP24A1 (gene 1591)
Kind of test: LTEA_HepaRG_CYP24A1: Life Technologies and Expression Analysis (LTEA) Assay for Cytochrome P450 (CYP24A1) using HepaRG (AID 2283478). The method, boiled down:
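mRNA of CYP24A1 quantified by TaqMan qRT-PCR (ACTB/GAPDH/POLR2A normalization) after 48 h chemical exposure of HepaRG cells, top concentration 100 uM, half-log steps, 0.5% DMSO vehicle, duplicates. Curves fitted bidirectionally against DMSO baseline.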

Read-out in test [8]: Cytochrome P450 (CYP1A2), CYP1A2 (gene 1544)
Description: LTEA_HepaRG_CYP1A2: Life Technologies and Expression Analysis (LTEA) Assay for Cytochrome P450 (CYP1A2) using HepaRG (AID 2283479). The method, boiled down:
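CYP1A2 transcript measured by TaqMan qRT-PCR against three housekeeping genes after 48-hour chemical exposure of HepaRG cells. Eight-point half-log series topping at 100 uM in 0.5% DMSO, duplicates; gain or loss fitted relative to vehicle.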

Read-out in test [9]: cysteine-aspartic acid protease (CASP8), CASP8 (gene 841)
Kind of test: LTEA_HepaRG_CASP8: Life Technologies and Expression Analysis (LTEA) Assay for cysteine-aspartic acid protease (CASP8) using HepaRG (AID 2283480). The method, boiled down: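 Differentiated human HepaRG cells, plated 48 h then switched to serum-free induction medium, were exposed in duplicate for 48 h to 8 half-log concentrations up to 100 uM in 0.5% DMSO. CASP8 mRNA was quantified by qRT-PCR, normalized to ACTB/GAPDH/POLR2A.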

Read-out in test [10]: Cytochrome P450 (CYP2B6), CYP2B6 (gene 1555)
Description: LTEA_HepaRG_CYP2B6: Life Technologies and Expression Analysis (LTEA) Assay for Cytochrome P450 (CYP2B6) using HepaRG (AID 2283481). Put shortly: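 CYP2B6 transcript level quantified by qRT-PCR against three housekeeping genes, fitted bidirectionally relative to DMSO. HepaRG cultures received chemicals for 48 h, 8-point half-log series from 100 uM in 0.5% DMSO, duplicate wells, serum-free induction medium.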

Read-out in test [11]: Cytochrome P450 2C19 (Homo sapiens) (UniProt P33261)
Kind of test: LTEA_HepaRG_CYP2C19: Life Technologies and Expression Analysis (LTEA) Assay for CYP2C19 using HepaRG (AID 2283482). Put shortly: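 CYP2C19 transcript levels by qRT-PCR, normalized to three housekeeping genes, in HepaRG cells after 48 h chemical exposure. Eight-point half-log series topping at 100 uM, 0.5% DMSO vehicle. Increases and decreases both fitted against DMSO.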

Read-out in a further test: CYP2C8 (gene 1558)
Kind of test: LTEA_HepaRG_CYP2C8: Life Technologies and Expression Analysis (LTEA) Assay for CYP2C8 using HepaRG (AID 2283483). The method, boiled down: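 Differentiated human HepaRG cells were exposed for 48 h in serum-free induction medium to eight half-log concentrations up to 100 uM in 0.5% DMSO, in duplicate. CYP2C8 mRNA was measured by TaqMan qRT-PCR, normalized to ACTB, GAPDH and POLR2A, and fitted bidirectionally against DMSO.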

Read-out in another test: CYP2C9 (gene 1559)
Description: LTEA_HepaRG_CYP2C9: Life Technologies and Expression Analysis (LTEA) Assay for CYP2C9 using HepaRG (AID 2283484). Put shortly:
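Differentiated human HepaRG cells were exposed 48 h in serum-free induction medium to eight half-log concentrations up to 100 uM in 0.5% DMSO. CYP2C9 mRNA was measured by qRT-PCR, normalized to ACTB, GAPDH and POLR2A, and fitted bidirectionally against DMSO.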

Read-out in a further test: CYP2E1 (gene 1571)
Kind of test: LTEA_HepaRG_CYP2E1: Life Technologies and Expression Analysis (LTEA) Assay for CYP2E1 using HepaRG (AID 2283485). The method, boiled down: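 HepaRG cells, plated 48 h, then exposed 48 h in serum-free induction medium to eight half-log concentrations from 100 uM in 0.5% DMSO, duplicate. CYP2E1 mRNA by qRT-PCR, normalized to ACTB/GAPDH/POLR2A; bidirectional fit versus DMSO.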

Read-out in the next test: CYP4A11 (gene 1579)
Description: LTEA_HepaRG_CYP4A11: Life Technologies and Expression Analysis (LTEA) Assay for CYP4A11 using HepaRG (AID 2283486). The method, boiled down:
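Readout is CYP4A11 transcript level by qRT-PCR, normalized to three housekeeping genes and fitted bidirectionally against 0.5% DMSO. Human HepaRG cells were treated 48 h, in duplicate, with an 8-point half-log series topping at 100 uM.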

Read-out in test [12]: Cytochrome P450 3A4 (Homo sapiens) (UniProt P08684)
Description: LTEA_HepaRG_CYP3A4: Life Technologies and Expression Analysis (LTEA) Assay for CYP3A4 using HepaRG (AID 2283487). The method, boiled down: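 In a human hepatic line (HepaRG), duplicate wells were treated 48 h with up to 100 uM chemical in half-log dilutions. Endpoint: CYP3A4 mRNA induction or loss relative to 0.5% DMSO vehicle, by qRT-PCR.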

Read-out in test [13]: adenosine kinase (ADK) gene, ADK (gene 132)
Kind of test: LTEA_HepaRG_ADK: Life Technologies and Expression Analysis (LTEA) Assay for adenosine kinase (ADK) gene using HepaRG (AID 2283471). Put shortly: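 Following 48 h exposure of HepaRG cells in 0.5% DMSO (top concentration 100 uM, duplicate wells), ADK mRNA induction or suppression was measured by qRT-PCR, normalised to ACTB/GAPDH/POLR2A, and fitted bidirectionally relative to vehicle.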

Sequence of Caspase-3 (Homo sapiens) (P42574 whole entry, looked up): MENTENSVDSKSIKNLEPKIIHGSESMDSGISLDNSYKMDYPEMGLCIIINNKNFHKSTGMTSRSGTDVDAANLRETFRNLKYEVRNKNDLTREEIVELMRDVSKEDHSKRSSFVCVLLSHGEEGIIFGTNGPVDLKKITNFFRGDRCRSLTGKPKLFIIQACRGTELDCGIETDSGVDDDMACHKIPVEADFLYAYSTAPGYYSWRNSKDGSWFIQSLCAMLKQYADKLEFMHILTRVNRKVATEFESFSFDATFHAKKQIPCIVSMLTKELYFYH
Sequence of Apoptosis regulator Bcl-2 (Homo sapiens) (P10415 whole entry, looked up): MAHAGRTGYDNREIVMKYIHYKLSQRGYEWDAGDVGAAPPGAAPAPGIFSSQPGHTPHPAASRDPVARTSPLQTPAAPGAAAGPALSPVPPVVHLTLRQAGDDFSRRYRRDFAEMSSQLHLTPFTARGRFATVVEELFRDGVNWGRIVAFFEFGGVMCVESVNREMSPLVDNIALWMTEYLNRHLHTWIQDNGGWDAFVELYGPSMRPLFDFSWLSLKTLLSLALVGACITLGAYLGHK
Sequence of Cytochrome P450 2C19 (Homo sapiens) (P33261 whole entry, looked up): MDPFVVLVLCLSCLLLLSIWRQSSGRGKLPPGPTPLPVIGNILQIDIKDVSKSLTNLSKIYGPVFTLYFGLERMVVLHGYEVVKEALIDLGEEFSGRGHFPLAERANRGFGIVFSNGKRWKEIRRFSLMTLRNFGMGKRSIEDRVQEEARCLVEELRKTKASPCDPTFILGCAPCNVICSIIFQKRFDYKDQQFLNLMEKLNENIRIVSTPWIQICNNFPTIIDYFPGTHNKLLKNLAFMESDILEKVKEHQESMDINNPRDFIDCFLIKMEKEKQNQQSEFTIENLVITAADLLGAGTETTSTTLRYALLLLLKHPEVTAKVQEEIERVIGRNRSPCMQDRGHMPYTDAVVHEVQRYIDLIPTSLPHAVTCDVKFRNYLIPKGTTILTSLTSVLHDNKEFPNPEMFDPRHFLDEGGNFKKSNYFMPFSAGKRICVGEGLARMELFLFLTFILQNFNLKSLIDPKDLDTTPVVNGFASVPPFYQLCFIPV
Sequence of Cytochrome P450 3A4 (Homo sapiens) (P08684 whole entry, looked up): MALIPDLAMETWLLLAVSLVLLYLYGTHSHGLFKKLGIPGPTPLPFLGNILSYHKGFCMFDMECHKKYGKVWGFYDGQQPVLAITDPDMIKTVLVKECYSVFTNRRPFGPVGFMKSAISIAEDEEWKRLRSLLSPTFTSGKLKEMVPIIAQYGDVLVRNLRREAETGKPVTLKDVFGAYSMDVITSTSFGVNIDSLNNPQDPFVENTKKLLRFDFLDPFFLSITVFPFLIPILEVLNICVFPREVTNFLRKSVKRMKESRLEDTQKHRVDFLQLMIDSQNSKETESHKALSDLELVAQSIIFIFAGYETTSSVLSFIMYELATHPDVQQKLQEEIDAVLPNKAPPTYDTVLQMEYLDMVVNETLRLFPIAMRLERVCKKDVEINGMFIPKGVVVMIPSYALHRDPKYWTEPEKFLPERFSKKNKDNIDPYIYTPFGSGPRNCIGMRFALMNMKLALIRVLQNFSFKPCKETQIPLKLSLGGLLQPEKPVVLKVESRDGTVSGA

Take `CCc1cccc(CC)c1N(COC)C(=O)CCl`: the result (in test [1]; in [2]; in test [3]; with BCL2L11 (gene 10018); in test [4]; in test [5]) was inactive. Besides, the molecule was classed as inactive (in test [6]; in the test with Caspase-3 (Homo sapiens); in [7]; in test [8]; in test [9]; in test [11]). Also, the outcome (in the test with CYP2C8 (gene 1558); with CYP2C9 (gene 1559); with CYP2E1 (gene 1571); with CYP4A11 (gene 1579); in test [12]) was inactive. Also, the AC50 in test [10] is 50 µM (active).

Turning to `CCCSP(=O)(OCC)Oc1ccc(Br)cc1Cl` (centres undefined), the result (in test [1]; in test [2]; in [3]; with BCL2L11 (gene 10018); in test [4]; in test [5]) was inactive. The molecule was called inactive (in [6]; in the test with Caspase-3 (Homo sapiens); in test [7]; in test [8]; in [9]; in test [11]). Moreover, the molecule was called inactive (with CYP2C8 (gene 1558); with CYP2C9 (gene 1559); with CYP4A11 (gene 1579); in [12]). Moreover, the AC50 was 13.4 µM (active) in test [10] and 40.4 µM (active) with CYP2E1 (gene 1571).

As for `FC(F)C(F)(F)OCC(Cn1cncn1)c1ccc(Cl)cc1Cl` (centres undefined), the call (in test [1]; in test [13]; in the test with BCL2L11 (gene 10018); in test [6]; in test [7]; in test [9]) was inactive. The AC50 in test [2] is 32.3 µM (active); in test [3], 20.2 µM (active); in test [4], 35.6 µM (active); in [5] it was 30.2 µM (active); with Caspase-3 (Homo sapiens), 82 µM (active); in test [8], 28.6 µM (active). Besides, the half-maximal activity concentration (AC50) in test [10] is 31.7 µM (active); in test [11] it was 34.8 µM (active); in the test with CYP2C8 (gene 1558), 24.6 µM (active); in the test with CYP2C9 (gene 1559), 38.1 µM (active); with CYP2E1 (gene 1571) it was 16.1 µM (active); in the test with CYP4A11 (gene 1579), 28.8 µM (active). Besides, in [12], the AC50 was 35.2 µM (active).

As to `CNC(=O)ON=C(C)SC`, the outcome (in [1]; in [2]; in [13]; in test [3]; with BCL2L11 (gene 10018); in test [4]) was inactive. For the same molecule, the outcome (in test [5]; in test [6]; with Caspase-3 (Homo sapiens); in test [7]; in [8]; in test [9]) was inactive. In addition, the result (in test [10]; in [11]; in the test with CYP2C8 (gene 1558); with CYP2C9 (gene 1559); with CYP2E1 (gene 1571); with CYP4A11 (gene 1579)) was inactive. In addition, in test [12], the molecule was called inactive.

As to `CCOP(=S)(OCC)Oc1cc(C)nc(C(C)C)n1`, the outcome (in [1]; in test [2]; in test [3]; with BCL2L11 (gene 10018); in test [4]; in test [5]) was inactive. Further, the result (in test [6]; with Caspase-3 (Homo sapiens); in [7]; in [9]; in the test with CYP2C8 (gene 1558); with CYP2C9 (gene 1559)) was inactive. Besides, the molecule was called inactive in the test with CYP4A11 (gene 1579). Moreover, the AC50 in test [8] is 29.3 µM (active); in test [10] it was 2.5 µM (active); in test [11] it was 16.1 µM (active); with CYP2E1 (gene 1571) it was 9.92 µM (active).

Take `COc1cc(OC)nc(Sc2cccc(Cl)c2C(=O)O)n1`: the call (in [1]; in test [2]; in [3]; in the test with BCL2L11 (gene 10018); in [4]; in test [5]) was inactive. In addition, the result (in [6]; with Caspase-3 (Homo sapiens); in test [7]; in test [8]; in [9]; in test [10]) was inactive. The call (in test [11]; with CYP2C8 (gene 1558); in the test with CYP2C9 (gene 1559); with CYP4A11 (gene 1579)) was inactive. Besides, the AC50 is 29.7 µM (active) with CYP2E1 (gene 1571) and 50 µM (active) in [12].

For orientation: AC50 means the concentration giving half of the maximal activity seen.
